Assay results as given in PubChem BioAssay.
Entries with a potency or affinity are not part of this list. Activity calls are given as the source filed them. Unless noted, the rule behind the calls is not given here.

Target: Calcium-dependent protein kinase 1 (Plasmodium falciparum (isolate 3D7)) (UniProt P62344)
Experiment: PfCDPK1 kinase inhibitors, biochemical, TCAMS library (AID 1159585; cut-off not given, nearly all actives have IC50 up to about 0.98 µM;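 note: inhibitors leave more ATP so luminescence rises with inhibition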)
Conditions: recombinant PfCDPK1, Kinase-Glo ATP depletion luminescence

Chain of Calcium-dependent protein kinase 1 (Plasmodium falciparum (isolate 3D7)) (P62344 whole entry, looked up): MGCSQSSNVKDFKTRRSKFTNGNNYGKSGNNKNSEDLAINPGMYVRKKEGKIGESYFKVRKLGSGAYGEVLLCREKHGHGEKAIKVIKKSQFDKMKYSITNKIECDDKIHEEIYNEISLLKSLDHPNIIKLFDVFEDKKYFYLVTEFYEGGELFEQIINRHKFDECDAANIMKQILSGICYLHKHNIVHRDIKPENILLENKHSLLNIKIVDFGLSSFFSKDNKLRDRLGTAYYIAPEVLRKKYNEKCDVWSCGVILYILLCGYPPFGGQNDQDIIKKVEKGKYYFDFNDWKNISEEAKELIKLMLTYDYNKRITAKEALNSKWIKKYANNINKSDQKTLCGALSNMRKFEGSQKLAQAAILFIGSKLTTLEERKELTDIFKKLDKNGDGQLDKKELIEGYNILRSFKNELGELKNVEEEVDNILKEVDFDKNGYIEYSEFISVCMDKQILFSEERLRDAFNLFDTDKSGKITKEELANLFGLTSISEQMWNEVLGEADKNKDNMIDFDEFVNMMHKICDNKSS

outcome, inactive:
O=C(Nc1ccc(-c2nc3ccccc3[nH]2)cc1)c1cncc(Br)c1, NCc1ccc(CNCc2ccc(-c3ccc(-c4nc5ccc(C(F)(F)F)cc5[nH]4)s3)cc2)cc1, O=C(Nc1cccc(CN2CCN(Cc3ccc(O)cc3)CC2)c1)c1cccc(C(F)(F)F)c1, O=C(Nc1ccc(C(F)(F)F)cc1)c1ccc(S(=O)(=O)NCC2CCCN(CC3CCCCC3)C2)cc1 (stereo not drawn), O=C(/C=C/c1ccc(Cl)c(Cl)c1)NCCCCCN1CCC(NC(=O)NC2CCCCCC2)CC1, O=C(/C=C/c1ccc(Cl)cc1)NCCCCCN1CCCC(C(=O)Nc2ccc(Cl)c(Cl)c2)C1 (stereo not drawn), Cc1ccc2nc(C)cc(Nc3ccccc3O)c2c1, COc1ccc(NC(=O)CSc2nc(-c3ccccc3Cl)ns2)cc1OC, COc1c(Br)cc(Br)cc1C(C)=O, COc1cc2c(cc1OCCN1CCC(N)CC1)N(C(=O)/C=C/c1ccccc1Cl)CC2, COc1ccccc1C(=O)Nc1cccc(N2CCC(NCc3ccc(-n4cccn4)cc3)CC2)c1, CC(C)c1cc(Oc2c(I)cc(CCNCc3ccccc3)cc2I)ccc1O, Cc1cc(Nc2cccc(Cl)c2)nc2ccc(NC(=O)c3ccc(=O)[nH]c3)cc12, O=C(O)c1ccc2nc(-c3ccccn3)c(-c3ccccn3)nc2c1, Cc1cc(NN=Cc2cccc([N+](=O)[O-])c2)c2ccc(F)cc2n1, OC1(Cc2ccccc2)CCN(Cc2cccc(-c3c[nH]c4nc(NC5CCCC5)ncc34)c2)CC1, COC(=O)c1noc(C)c1I, CC(C)(CNCc1ccc(C(F)(F)F)cc1)c1nc(-c2ccc(Cl)c(O)c2)c(-c2ccncc2)[nH]1, CC1=C(C(=O)Nc2ccc(Cl)cc2)C(c2ccncc2)n2nc(C(F)(F)F)nc2N1 (stereo not drawn), O=C(Cc1cccnc1)N(Cc1ccc(-c2ccc(CNCc3cccnc3)cn2)cc1)C1CCN(Cc2ccccc2)CC1, CS(=O)(=O)c1ccccc1CNC(=O)c1ccc(-c2ccc(-c3nc4ccc(C(F)(F)F)cc4[nH]3)s2)cc1, Cc1ccc(NC(=O)c2cccc(C#N)c2)cc1-c1ccc(C(=O)Nc2ccncc2)cc1, O=C(/C=C/c1ccc(Cl)c(Cl)c1)NC1CCC(CN2CCC(c3nc4ncccc4[nH]3)CC2)CC1 (stereo not drawn), OC(CNCc1cccc(Oc2ccc(Cl)cc2)c1)c1cc(C(F)(F)F)cc(C(F)(F)F)c1 (stereo not drawn), NC(=O)CCC(NC(=O)CNC(=O)Nc1cccc(C(F)(F)F)c1)C(=O)O (stereo not drawn), CS(=O)(=O)c1ccc(CNCc2ccc(-c3ccc(-c4nc5ccc(C(F)(F)F)cc5[nH]4)cc3)cc2)cc1, O=C(Nc1ccc(Br)cc1)N(CCN1CCOCC1)CC(O)COc1ccc(Cl)c(F)c1 (stereo not drawn), COc1ccc(Nc2ncc3c(-c4cccc(NC(=O)Cc5ccncc5)c4)c[nH]c3n2)cc1OC, CN(C)c1ccc(-c2ccc(C(=O)NC3CCN(Cc4ccc(C(C)(C)C)cc4)CC3)s2)cc1, Cc1ccc(-c2cc(C(=O)Nc3ccc(S(=O)(=O)N4CCCCC4C)cc3)[nH]n2)c(O)c1 (stereo not drawn), CCn1c2ccccc2c2cc(C=NNc3cc(C)nc4ccccc34)ccc21, CC(=O)Nc1ncc(C(=O)Nc2cccc(-c3ccc(-c4nc5ccc(C(F)(F)F)cc5[nH]4)cc3)c2)s1, Cc1nc2nc(N)nc(N)c2c(C)c1Cc1cccc(F)c1, O=[N+]([O-])c1ccc(/C=N/Nc2cc(-c3ccccc3)nc3ccccc23)o1, CC(=O)Nc1nc(C(=O)Nc2ccc(-c3ccc(-c4nc5ccccc5[nH]4)cc3)cc2)cs1, COc1cccc2cc(C(=O)N[C@@H](CC(C)C)C(=O)N[C@H](/C=N/N(C)C(=O)OC(C)(C)C)Cc3ccccc3)oc12, Cc1cc(NN=Cc2ccc(Cl)cc2)c2cccc(C)c2n1, Cc1onc(-c2ccccc2Cl)c1C(=O)Nc1cc(Cl)c(Cl)cc1Cl, Cc1cccc2[nH]c(-c3ccc(-c4ccc(CN5CCC(CCN6CCCCC6)CC5)cc4)cc3)nc12

Target: Plasmodium falciparum protein kinase 6 (PK6, PF3D7_1337100) (UniProt Q8IDW1)
Experiment: PfPK6 kinase inhibitors, biochemical, TCAMS library (AID 1159586)
Conditions: recombinant PfPK6, Kinase-Glo ATP depletion luminescence

Chain of Plasmodium falciparum protein kinase 6 (PK6, PF3D7_1337100) (Q8IDW1 1-305): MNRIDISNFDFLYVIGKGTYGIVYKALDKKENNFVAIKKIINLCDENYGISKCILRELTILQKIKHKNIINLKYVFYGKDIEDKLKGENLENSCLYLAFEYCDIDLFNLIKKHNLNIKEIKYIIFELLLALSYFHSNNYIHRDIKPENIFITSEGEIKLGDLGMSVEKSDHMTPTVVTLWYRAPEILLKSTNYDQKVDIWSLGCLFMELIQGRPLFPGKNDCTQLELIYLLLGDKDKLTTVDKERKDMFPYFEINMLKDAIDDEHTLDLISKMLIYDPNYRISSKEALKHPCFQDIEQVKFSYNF

outcome, inactive:
O=C(Nc1ccc(-c2nc3ccccc3[nH]2)cc1)c1cncc(Br)c1, NCc1ccc(CNCc2ccc(-c3ccc(-c4nc5ccc(C(F)(F)F)cc5[nH]4)s3)cc2)cc1, O=C(Nc1cccc(CN2CCN(Cc3ccc(O)cc3)CC2)c1)c1cccc(C(F)(F)F)c1, O=C(Nc1ccc(C(F)(F)F)cc1)c1ccc(S(=O)(=O)NCC2CCCN(CC3CCCCC3)C2)cc1 (stereo not drawn), O=C(/C=C/c1ccc(Cl)c(Cl)c1)NCCCCCN1CCC(NC(=O)NC2CCCCCC2)CC1, O=C(/C=C/c1ccc(Cl)cc1)NCCCCCN1CCCC(C(=O)Nc2ccc(Cl)c(Cl)c2)C1 (stereo not drawn), Cc1ccc2nc(C)cc(Nc3ccccc3O)c2c1, COc1ccc(NC(=O)CSc2nc(-c3ccccc3Cl)ns2)cc1OC, COc1c(Br)cc(Br)cc1C(C)=O, COc1cc2c(cc1OCCN1CCC(N)CC1)N(C(=O)/C=C/c1ccccc1Cl)CC2, COc1ccccc1C(=O)Nc1cccc(N2CCC(NCc3ccc(-n4cccn4)cc3)CC2)c1, CC(C)c1cc(Oc2c(I)cc(CCNCc3ccccc3)cc2I)ccc1O, Cc1cc(Nc2cccc(Cl)c2)nc2ccc(NC(=O)c3ccc(=O)[nH]c3)cc12, O=C(O)c1ccc2nc(-c3ccccn3)c(-c3ccccn3)nc2c1, Cc1cc(NN=Cc2cccc([N+](=O)[O-])c2)c2ccc(F)cc2n1, OC1(Cc2ccccc2)CCN(Cc2cccc(-c3c[nH]c4nc(NC5CCCC5)ncc34)c2)CC1, COC(=O)c1noc(C)c1I, CC(C)(CNCc1ccc(C(F)(F)F)cc1)c1nc(-c2ccc(Cl)c(O)c2)c(-c2ccncc2)[nH]1, CC1=C(C(=O)Nc2ccc(Cl)cc2)C(c2ccncc2)n2nc(C(F)(F)F)nc2N1 (stereo not drawn), O=C(Cc1cccnc1)N(Cc1ccc(-c2ccc(CNCc3cccnc3)cn2)cc1)C1CCN(Cc2ccccc2)CC1, CS(=O)(=O)c1ccccc1CNC(=O)c1ccc(-c2ccc(-c3nc4ccc(C(F)(F)F)cc4[nH]3)s2)cc1, Cc1ccc(NC(=O)c2cccc(C#N)c2)cc1-c1ccc(C(=O)Nc2ccncc2)cc1, O=C(/C=C/c1ccc(Cl)c(Cl)c1)NC1CCC(CN2CCC(c3nc4ncccc4[nH]3)CC2)CC1 (stereo not drawn), OC(CNCc1cccc(Oc2ccc(Cl)cc2)c1)c1cc(C(F)(F)F)cc(C(F)(F)F)c1 (stereo not drawn), NC(=O)CCC(NC(=O)CNC(=O)Nc1cccc(C(F)(F)F)c1)C(=O)O (stereo not drawn), CS(=O)(=O)c1ccc(CNCc2ccc(-c3ccc(-c4nc5ccc(C(F)(F)F)cc5[nH]4)cc3)cc2)cc1, O=C(Nc1ccc(Br)cc1)N(CCN1CCOCC1)CC(O)COc1ccc(Cl)c(F)c1 (stereo not drawn), COc1ccc(Nc2ncc3c(-c4cccc(NC(=O)Cc5ccncc5)c4)c[nH]c3n2)cc1OC, CN(C)c1ccc(-c2ccc(C(=O)NC3CCN(Cc4ccc(C(C)(C)C)cc4)CC3)s2)cc1, Cc1ccc(-c2cc(C(=O)Nc3ccc(S(=O)(=O)N4CCCCC4C)cc3)[nH]n2)c(O)c1 (stereo not drawn), CCn1c2ccccc2c2cc(C=NNc3cc(C)nc4ccccc34)ccc21, CC(=O)Nc1ncc(C(=O)Nc2cccc(-c3ccc(-c4nc5ccc(C(F)(F)F)cc5[nH]4)cc3)c2)s1, Cc1nc2nc(N)nc(N)c2c(C)c1Cc1cccc(F)c1, O=[N+]([O-])c1ccc(/C=N/Nc2cc(-c3ccccc3)nc3ccccc23)o1, CC(=O)Nc1nc(C(=O)Nc2ccc(-c3ccc(-c4nc5ccccc5[nH]4)cc3)cc2)cs1, COc1cccc2cc(C(=O)N[C@@H](CC(C)C)C(=O)N[C@H](/C=N/N(C)C(=O)OC(C)(C)C)Cc3ccccc3)oc12, Cc1cc(NN=Cc2ccc(Cl)cc2)c2cccc(C)c2n1, Cc1onc(-c2ccccc2Cl)c1C(=O)Nc1cc(Cl)c(Cl)cc1Cl, Cc1cccc2[nH]c(-c3ccc(-c4ccc(CN5CCC(CCN6CCCCC6)CC5)cc4)cc3)nc12
